Compound activity (PubChem BioAssay)
PLK1 PBD inh: inhibitors of human PLK1 polo-box domain binding. P53350. Plk1 PBD binding of FITC phosphopeptide, fluorescence polarization. Potency, µM, without a hit: max response, negative = inhibition, actives largely listed as inhibitors. 360,000 compounds, 2.8% hits; note: potency is the fitted concentration of half-maximal effect; series mostly up to about 57 µM; % is set by controls: 0 for no effect and ±100 for the full control effect; nearly all actives have a fitted effect of over 65% in size
PI5P4Ka inh: inhibitors of human PI5P4K alpha | P48426 | max response, % | 330,000 compounds, 1.2% hits | PI5P4Kalpha enzyme, ADP-Glo luminescence, 60 min; stronger effect = lower value | AID 652105; active = max response of -50% or lower; inconclusive = between -30% and -50%; inactive = -30% or higher; note: value at the top dose of about 77 µM; % is set by controls: 0 for no effect and ±100 for the full control effect
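Controls without substrate or without enzyme flank wells where PI5P4Kalpha converts substrate using 5 microM ATP (final). Incubation lasts 60 minutes at room temperature; ADP formed is read by ADP-Glo luminescence.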
KAT2A inh: inhibitors of human GCN5L2 histone acetyltransferase; Q92830; GCN5L2 HAT assay, ThioGlo1 CoA-SH fluorescence; Potency, µM (highest dose often 58.9 µM), inactives show at the top dose activity change, negative = inhibition, most hits filed as inhibitors; 390,000 compounds, 0.21% hits; note: potency is the fitted concentration of half-maximal effect; % is set by controls: 0 for no effect and ±100 for the full control effect
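Titration-based screen in which CoA formation is detected via maleimide probe ThioGlo1 (50uM) turning fluorescent on thiol reaction; substrates H3(1-25) 75uM and acetyl-CoA 70uM, GCN5L2 20nM, 20 min incubation at room temperature.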
JMJD2A Tudor inh: inhibitors of human JMJD2A Tudor domain | O75164 | AlphaScreen JMJD2A-Tudor / H3K4me3 peptide binding | Potency, µM (highest dose often 114 µM), for inactives: at the top dose activity change, negative = inhibition, hits mostly inhibitors | 390,000 compounds, 4.4% hits | AID 504339; note: potency is the fitted concentration of half-maximal effect; % is set by controls: 0 for no effect and ±100 for the full control effect; nearly all actives have a fitted effect of over 50% in size
Target sequence (O75164 whole entry, looked up, the tested form may be a part): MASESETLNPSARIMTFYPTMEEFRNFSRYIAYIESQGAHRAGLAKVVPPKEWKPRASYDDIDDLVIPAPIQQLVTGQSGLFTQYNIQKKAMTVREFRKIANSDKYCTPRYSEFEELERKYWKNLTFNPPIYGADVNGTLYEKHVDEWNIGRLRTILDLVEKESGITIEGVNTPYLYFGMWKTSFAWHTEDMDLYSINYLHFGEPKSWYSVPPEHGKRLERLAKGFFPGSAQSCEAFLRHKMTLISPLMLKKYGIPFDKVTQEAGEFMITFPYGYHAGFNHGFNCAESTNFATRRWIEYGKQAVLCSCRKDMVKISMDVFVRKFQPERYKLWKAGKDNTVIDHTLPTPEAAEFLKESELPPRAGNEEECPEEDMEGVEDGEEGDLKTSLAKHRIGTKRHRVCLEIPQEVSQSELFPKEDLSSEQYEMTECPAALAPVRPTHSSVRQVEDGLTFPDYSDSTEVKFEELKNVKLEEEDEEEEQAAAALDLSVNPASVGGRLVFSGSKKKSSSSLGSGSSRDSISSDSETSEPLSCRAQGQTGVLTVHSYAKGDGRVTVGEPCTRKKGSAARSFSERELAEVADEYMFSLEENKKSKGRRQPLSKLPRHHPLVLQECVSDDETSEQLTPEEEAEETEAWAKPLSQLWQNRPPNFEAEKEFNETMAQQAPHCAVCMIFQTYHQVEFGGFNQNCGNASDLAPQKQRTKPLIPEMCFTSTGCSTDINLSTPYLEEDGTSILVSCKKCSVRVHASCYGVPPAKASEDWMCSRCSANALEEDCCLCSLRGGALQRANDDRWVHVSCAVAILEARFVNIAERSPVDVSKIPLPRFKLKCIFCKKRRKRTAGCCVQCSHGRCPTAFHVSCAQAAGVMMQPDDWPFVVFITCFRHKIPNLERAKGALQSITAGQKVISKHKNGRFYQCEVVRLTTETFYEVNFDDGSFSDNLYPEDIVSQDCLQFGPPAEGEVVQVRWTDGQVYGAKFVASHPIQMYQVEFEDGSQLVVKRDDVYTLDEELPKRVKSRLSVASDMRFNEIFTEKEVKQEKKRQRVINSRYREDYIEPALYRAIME
BAZ2B inh: inhibitors of human BAZ2B bromodomain. AlphaScreen BAZ2B-H3K14Ac peptide displacement. Potency, µM (doses to about 114 µM), for inactives: at the highest dose activity change, negative = inhibition, actives largely listed as inhibitors. 360,000 compounds, 4.4% hits. AID 504333; note: potency is the fitted concentration of half-maximal effect; % is set by controls: 0 for no effect and ±100 for the full control effect; nearly all actives have a fitted effect of over 60% in size
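Multi-concentration screen (max 110 uM) measuring displacement of acetylated histone H3 peptide from BAZ2B by AlphaScreen, using 50 nM protein, 50 nM peptide and 10 ug/mL streptavidin donor plus Ni-chelate acceptor beads.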
HP1b binding inh: HP1-beta chromodomain-methylated histone interaction inhibition; AlphaScreen HP1-beta / biotin-H3K9me3 peptide binding; Potency, µM (doses to about 114 µM), inactives show at the highest dose activity change, negative = inhibition, actives largely listed as inhibitors; 390,000 compounds, 0.56% hits; AID 540317; note: potency is the fitted concentration of half-maximal effect; nearly all actives have a fitted effect of over 70% in size
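Compound inhibition of the preformed complex between 50 nM HP1-beta and 50 nM biotinylated H3K9me3 peptide was read by AlphaScreen. Buffer was PBS pH 7.4 with 0.01% Tween-20. Incubations ran 30 min at room temperature, with 10 ug/mL donor/acceptor beads.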
* hit, by the source's call; ? = inconclusive; · = no result given; ! = not confirmed by another sample; [ ] = remark or other dose. A selection: hits, their analogues and other compounds. The true share with any hit is near 7%. Unless noted, calls come from the whole dose curve; as a rule, active = well fitted curve in the direction sought with a large enough effect; inconclusive = small, poorly fitted or top-dose-only effect, or another doubt; inactive = no such curve, though single readings can be large; an effect the other way counts as inactive or inconclusive.

SMILES	PLK1 PBD inh	PI5P4Ka inh	KAT2A inh	JMJD2A Tudor inh	BAZ2B inh	HP1b binding inh
CC(NC=O)c1nc2ccccc2n1CCc1ccccc1 (centres undefined)	-3%	4	-2%	4%	1%	46%
COc1cc(C(=O)Nc2ccccc2SCc2cc(=O)n3nc(C)sc3n2)cc(OC)c1OC	27µM*	-3	-3%	?	-17%	-2%
COc1ccc(C(=O)NCCC(=O)N2CCC3(CC2)NCCc2[nH]cnc23)cc1	27µM*	-7	-2%	?	-20%	19%
Cc1ccc(-c2[nH][nH]c(=O)c(=O)c2N=Nc2ccccc2)cc1	30µM*	-1	-5%	-14%[11.4 µM]	-30%	?
C=CCOc1ccc(/C(O)=C2/C(=O)C(=O)N(CCCN3CCOCC3)C2c2ccccc2)cc1 (centres undefined)	3µM*	?	·	?	·	-7%
COc1ccc(C2C(C(=O)Nc3cccnc3)=C(C)Nc3nc(SCc4ccccc4)nn32)cc1 (centres undefined)	·	·	2%	-15%	?	5%
C/C(=C\c1cc2ccccc2o1)C1Nc2cccc3cccc(c23)N1	·	·	1%	?	-27%	?
COc1ccc(CN2C(=O)c3ccccc3C2C(=O)NC2CCC(C)CC2)c(OC)c1 (centres undefined)	24µM*	0	-6%	-11%[11.4 µM]	-16%	16%
OCC1(Cc2ccccc2)CCN(Cc2ccc(-c3ccco3)cc2)CC1	-22%	-2	0%	-35%	-35%	-20%
CCOC(=O)c1ccc(N2C(=O)CC(SCC(=O)Nc3ccc(S(N)(=O)=O)cc3)C2=O)cc1 (centres undefined)	30µM*	-5	2%	-16%	-4%	33%
Cc1c(-c2ccc(/C=N/NC(=O)C(=O)Nc3ccccc3F)o2)cccc1[N+](=O)[O-]	14%	-26	-2%	0%	-5%	47%
CC(C)OCCCn1c(SC(C)C(=O)NC2CC2)nc2ccccc2c1=O (centres undefined)	-9%	0	0%	-3%	-3%	16%
CCOc1ccc(N=Nc2c(=O)[nH]n3c(=O)cc(C)[nH]c23)cc1	0%	-17	-16%	56µM*	50µM*	-22%
CC(C)Oc1ccc(C(=O)NCc2ccco2)cc1	27µM*	-19	3%	-12%[11.4 µM]	-12%	?
CC(Sc1nc2ccc(Br)cc2[nH]1)C(=O)O (centres undefined)	-3%	·	-1%	-21%	-2%	27%
COc1nc(-c2ccccc2)ccc1-c1noc(-c2ccco2)n1	-6%	12	?	50µM*	6%	?
COc1ccc(C)cc1NC(=O)Nc1ccccc1OCc1cc(=O)n2ccccc2n1	·	·	-12%	-9%	8%	18%[57 µM]
C#CCOCCOCCOCCNc1nc(N2CCN(C(=O)[C@H]([C@@H](C)CC)n3cc(CCC(=O)O)nn3)CC2)nc(N2CCN(C(=O)[C@H](Cc3ccc(O)cc3)n3cc(CCO)nn3)CC2)n1	-3%	-2	·	?	·	33%
O=C(Nc1nnc2n1CCS2)c1ccc(Br)o1	-14%	-5	-5%	20µM*	20µM*	29%
CCOc1ccccc1N1CCN(S(=O)(=O)CC)CC1	27µM*	-1	-5%	-18%	-4%	9%
CC1OC(CC(=O)O)CC2=C1C(=O)c1c(O)cccc1C2=O (centres undefined)	2.4µM*	-23	·	56µM*	·	?
CCOc1cccc(C(=O)N(Cc2ccc(N(C)C)cc2)CC2CCCO2)c1 (centres undefined)	·	·	-3%	?	50µM*	3%
Cc1cc(/C=C2/C(=O)N(C)C(=S)N2C)ccc1N1CCCC1	16%	1	-8%	14µM*	14µM*	35µM*
CCCc1noc(-c2ccc(NCc3ccccc3OC)c([N+](=O)[O-])c2)n1	·	·	-2%	-7%	3%	59%
Cn1c(=O)c2c(-c3ccc(Br)cc3)n(Cc3ccc(F)cc3)cc2n(C)c1=O	·	·	-21%	?	-29%	-13%
SMILES	PLK1 PBD inh	PI5P4Ka inh	KAT2A inh	JMJD2A Tudor inh	BAZ2B inh	HP1b binding inh
O=C(CSc1nc(C(F)(F)F)cc(=O)[nH]1)NCc1ccc2c(c1)OCO2	-3%	-7	-2%	-18%	7%	25%
CCc1ccccc1NC(=O)CSc1ncc2c(n1)-c1ccccc1N(C)S2(=O)=O	·	·	1%	-8%	32%	61%
O=C(N/N=C/c1ccc(-c2ccccc2C(=O)O)o1)c1cccs1	?	?	4%	89µM*	56µM*	5%
Cc1cccc(-c2nnc(SCc3nc4ccccc4[nH]3)n2Cc2ccco2)c1	-10%	-4	-4%	-22%	-31%	17%
COc1cc(/C=C/C(=O)O)ccc1OS(=O)(=O)c1c(C)cc(C)cc1C	-17%	2	-8%	-26%	-21%	19%
CC1CCN(C(=O)c2[nH]cnc2C(=O)Nc2ccccc2)CC1	3%	1	-3%	-8%	·	22%
O=[N+]([O-])c1ccc(/C=N/N/C(=N/c2ccccn2)c2ccccn2)cc1	-4%	·	17%	-29%	-3%	23%
COC1=C/C(=C/c2c(N)n3nc(-c4ccc(C)cc4)sc3nc2=O)C=CC1=O	21%	-74*	-4%	?	50µM*	7%
CCOC(=O)c1csc(NC(=O)CSc2nnc(C3CC3)n2C)n1	27µM*	-15	-11%	?	-9%	-3%
CCc1nn2c(=O)c(S(=O)(=O)Nc3ccc(OC)c(Cl)c3)c(C)nc2s1	·	·	-7%	-18%	-9%	16%
NCCc1c(-c2ccccc2)n(-c2ccccc2)c2ccccc12	-13%	1	-6%	32µM*	22µM*	?
Nc1c(Br)c(=O)[nH]c(=O)n1-c1ccc(F)cc1	-7%	1	2%	-7%	8%	47%
CCOc1ccc(C(=O)Nc2cccc(C(=O)O)c2)cc1Cl	-6%	-16	-1%	-3%	-9%	12%
CCOC(=O)/C(=C\c1cn(C)c2ccccc12)[N+](=O)[O-]	1.7µM*	0	-2%	?	?	?
C=CC[C@H](CC(=O)NCCO)C(=O)NCCOC(=O)[C@@H](CC=C)CC(=O)OC(C)(C)C	-13%	7	1%	-9%	·	56%
O=[N+]([O-])c1ccccc1/C=N/n1c(-c2ccccc2)n[nH]c1=S	?	-13	-30%	8.9µM*	?	-28%
O=C(N/N=C/c1c(O)ccc2ccccc12)c1cccnc1	25%	2	-8%	50µM*	-12%	49%
